# Assay results: article PMC4336329 (PLoS ONE, 2015)
# The whole screen tested about 310,000 compounds, of which about 2,200 (0.71%) showed an effect of 50% or more. Effects have a minus sign here. Shown is part of a subset that was picked to be rich in strong results.
# Target: human ether-à-go-go-related gene (hERG) potassium channel (human, UniProt Q12809)
# Experiment: primary screen, population patch clamp on CHO cells stably expressing hERG; higher = less effect of the substance
# Chain of human ether-à-go-go-related gene (hERG) potassium channel (Q12809 whole entry, looked up): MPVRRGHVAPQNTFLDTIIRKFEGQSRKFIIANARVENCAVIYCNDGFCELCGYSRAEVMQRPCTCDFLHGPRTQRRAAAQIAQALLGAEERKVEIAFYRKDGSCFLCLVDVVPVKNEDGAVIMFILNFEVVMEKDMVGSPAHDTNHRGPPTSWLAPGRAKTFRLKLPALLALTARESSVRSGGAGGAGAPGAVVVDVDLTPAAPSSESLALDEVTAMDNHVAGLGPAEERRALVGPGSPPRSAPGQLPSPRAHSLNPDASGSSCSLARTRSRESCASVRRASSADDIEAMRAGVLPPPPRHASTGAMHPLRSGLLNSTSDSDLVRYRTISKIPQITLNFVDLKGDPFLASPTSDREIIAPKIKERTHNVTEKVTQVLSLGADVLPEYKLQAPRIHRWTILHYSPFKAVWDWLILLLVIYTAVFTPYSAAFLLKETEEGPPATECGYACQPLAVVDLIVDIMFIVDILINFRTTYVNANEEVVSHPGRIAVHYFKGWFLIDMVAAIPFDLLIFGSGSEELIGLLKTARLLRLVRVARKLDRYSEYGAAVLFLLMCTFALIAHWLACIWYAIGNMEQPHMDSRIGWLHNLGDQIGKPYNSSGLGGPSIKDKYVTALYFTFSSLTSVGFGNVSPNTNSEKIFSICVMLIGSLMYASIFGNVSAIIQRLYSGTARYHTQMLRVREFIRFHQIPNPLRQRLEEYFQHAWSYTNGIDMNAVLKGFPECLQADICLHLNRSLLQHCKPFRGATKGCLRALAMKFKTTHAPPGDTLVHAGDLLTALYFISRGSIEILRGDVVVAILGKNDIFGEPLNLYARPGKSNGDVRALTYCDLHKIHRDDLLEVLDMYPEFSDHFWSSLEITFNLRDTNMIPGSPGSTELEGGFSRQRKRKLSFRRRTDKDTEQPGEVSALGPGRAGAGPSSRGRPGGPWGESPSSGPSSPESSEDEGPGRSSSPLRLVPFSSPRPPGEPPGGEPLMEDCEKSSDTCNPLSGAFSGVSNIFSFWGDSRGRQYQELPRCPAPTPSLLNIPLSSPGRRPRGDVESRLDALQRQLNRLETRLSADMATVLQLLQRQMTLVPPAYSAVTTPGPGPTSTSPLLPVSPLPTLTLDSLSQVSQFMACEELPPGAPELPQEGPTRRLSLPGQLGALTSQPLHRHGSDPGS
row,Structure (SMILES),"hERG current change (%, negative = inhibition) at 1uM"
1,Clc1ccc(Oc2ncnc3oc(-c4ccccc4)cc23)cc1,6.4%
2,Cc1onc(-c2ccccc2Cl)c1C(=O)OCc1nnc(-c2ccccc2)o1,3.84%
3,Cc1cc(Cl)ccc1C(=O)C1CCCN(C2CCSCC2)C1 (stereo not shown),-49.3%
4,CCOC(=O)c1cnc2c(C(=O)OC)cccc2c1NCc1ccco1,-71.4%
5,Cc1cccc(N2CCN(C(=O)CSCc3c(C)noc3C)CC2)c1C,6.62%
6,O=C(NCc1ccco1)c1cc2n(n1)C(C(F)(F)F)CC(c1ccc(F)cc1)N2 (stereo not shown),-4.18%
7,CCOC(=O)CNC(=O)c1cc2c(=O)[nH]c3ccc(C)cc3c2s1,11.1%
8,O=C(Nc1ccc2oc(=O)ccc2c1)c1cccnc1Cl,-2.76%
9,COc1ccc(C(=O)Nc2nnc(SCC(=O)NC3CCCC3)s2)c(OC)c1,14.4%
10,COc1ccccc1N1CCN(Cc2nc(N)nc(Nc3ccccc3)n2)CC1,-33.8%
11,CN1C2C=C(N(CCc3ccccc3)C(=O)c3ccc(Cl)cc3)CC1CC2.Cl (stereo not shown),-19.7%
12,CCNC(=O)/C(=C/c1cccc([N+](=O)[O-])c1)NC(=O)c1ccc(C)cc1,-17.3%
13,Cc1cc(C)cc(OCC(=O)Nc2ccc3c(c2)OCCO3)c1,15.5%
14,COc1ccc2oc(C(=O)c3ccccc3)c(NC(=O)CN3CCN(C)CC3)c2c1,-12.2%
15,Cc1ccccc1CN1C2=NCCN2c2ccccc21.Cl,-13.7%
16,COc1ccc(NC(=O)CN(C)C(=O)c2ccc(NC3CC3)c([N+](=O)[O-])c2)cc1,-68.6%
17,CCOC(=O)CSc1nc2ccccc2c(=O)n1CC1CCCC1,-63.8%
18,CCN(CC)CCOC(=O)c1ccc(Cl)cc1Cl.Cl,-8.41%
19,COc1cccc(C(=O)Nc2cccc(-c3nc4ncccc4o3)c2C)c1,12.6%
20,COc1ccccc1NC(=O)Nc1ccc(N2CCOCC2)cc1,10.4%
21,CC(C)=CCN1CCN(Cc2cccn2-c2ccccn2)CC1CCO (stereo not shown),-19.9%

row,Structure (SMILES),"hERG current change (%, negative = inhibition) at 1uM"
1,COc1ccc(N(C(=O)/C=C/c2ccc(OC)c(OC)c2)C2=CC3CCC(C2)N3C)cc1.Cl (stereo not shown),-42.8%
2,CCCCNC(=O)COC(=O)c1ccc(C)c(NC(=O)c2ccco2)c1,11.3%
3,O=C(O)c1cccc(N=NN2CCCCCC2)c1,8.11%
4,O=c1[nH]cnc2sc(-c3ccccc3)cc12,6.92%
5,CCCCCCCCC[n+]1cccc2c3ccccc3ccc21.[Br-],-91.7%
6,CC(OC(=O)c1cccs1)C(=O)NC1CCCCC1C (stereo not shown),-66.1%
7,CCOc1ccc(CN2CCCC(C(=O)c3ccccc3OC)C2)cc1 (stereo not shown),-74.1%
8,CCN(CC)C(=O)CN1C(=O)COCC1=O,5.42%
9,Cc1ccccc1OCc1n(CC(=O)OC2CC(C)CCC2C(C)C)c2ccccc2[n+]1C.[Cl-] (stereo not shown),-1.86%
10,CCC(=O)Nc1ccc(-c2nnc(SCC(=O)NCC3CCCO3)n2C)cc1 (stereo not shown),14.4%
11,COC(=O)c1[nH]c2ccccc2c1NC(=O)C(C)N1CC(C)OC(C)C1 (stereo not shown),10.2%
12,CN(C)CCCN(C(=O)c1ccco1)c1nc(-c2ccc(Cl)cc2)cs1.Cl,-70.8%
13,O=C(NCCN1CCN(c2ccc([N+](=O)[O-])cc2)CC1)NCc1ccccc1,-20.2%
14,CCOC(=O)C1(CCOc2ccccc2)CCN(Cc2ccc(O)c(Cl)c2)CC1,-2.25%
15,CCn1nnc2cc(C(=O)Nc3cc(OC)cc(OC)c3)ccc21,19.3%
16,Cc1ccc(NC(=O)c2noc(C(C)C)c2[N+](=O)[O-])cc1,4.81%
17,COc1ccc(NC(=O)CCn2ccnc2)c(OC)c1,9.53%
18,O=C(C1CC1)N1CCN(c2ccnc3cc(Cl)ccc23)CC1,-31.6%
19,CCOC(=O)c1sc(NC(=O)CCN2CCN(CC)CC2)c(C(=O)OCC)c1C,-59.8%
20,CCOC(=O)C1(CC2CC2)CCN(Cc2cn[nH]c2-c2cccc(F)c2)CC1,-57.6%
21,CC(C)c1c(C(=O)N/N=C/c2ccccc2C(=O)O)nnn1-c1nonc1N,7.36%

row,Structure (SMILES),"hERG current change (%, negative = inhibition) at 1uM"
1,COc1cccc(C(=O)N2CCN(C3CCC(c4ccccc4)CC3)CC2)c1OC.O=C(O)C(=O)O (stereo not shown),3.34%
2,CCC(=O)c1ccc(OCC(O)Cn2nc(C)c(C(C)=O)c2C)cc1 (stereo not shown),4.75%
3,O=C1NC(=O)C(CCc2ccncc2)(Cc2ccc3c(c2)OCO3)C(=O)N1CCc1ccccc1 (stereo not shown),-10.8%
4,CCOC(=O)[C@@H]1[C@H]2COc3cc(OC)ccc3[C@@H]2N2C(=O)N(c3ccc(Br)cc3)C(=O)[C@@]12C,5.83%
5,Oc1c(Cl)cc(Cl)cc1C=Nc1ccc2c(c1)OCCO2,16%
6,CCN1CCCC1CN(Cc1cc2ccc(C)cc2[nH]c1=O)C(=S)Nc1cccc(OC)c1 (stereo not shown),-44%
7,O=C1C=C(c2ccc(-c3ccccc3)cc2)C[C@@H](c2ccc(Cl)cc2)C1,15.9%
8,COc1cccc(N2CCN(CC(=O)Nc3ccc(SC(F)F)cc3)CC2)c1,-27.7%
9,Cc1cccc(NC(=O)CCN2CCN(C/C=C/c3ccccc3)CC2)c1.Cl,-82.5%
10,CN(C)c1ccc(-c2noc(C3CCN(S(=O)(=O)c4cccc(C(=O)O)c4)CC3)n2)cc1,13.6%
11,COc1ccc(/C=C2\CCCC3C2=NN(C(=O)CSc2ncn[nH]2)C3c2ccc(OC)cc2)cc1 (stereo not shown),16.5%
12,CCOC(=O)N1CCN(C(=O)c2cc(-c3ccc(F)cc3)[nH]c2C)CC1,-54.1%
13,COc1ccc(-c2[nH]ncc2CN2CCC(C(=O)c3ccc(F)cc3)CC2)cc1,-70.5%
14,CC(Cc1ccc(Cl)cc1)N1CCC(n2nccc2NC(=O)C2CCCC2)CC1 (stereo not shown),-67.5%
15,COc1ccc(-c2nc(-c3cccs3)c(-c3cccs3)[nH]2)cc1OC,20.3%
16,CC1Cc2cc(/C(O)=C3\C(=O)C(=O)N(Cc4ccncc4)C3c3ccccc3F)ccc2O1 (stereo not shown),17.9%
17,COc1ccc(C(=O)C2CCCN(CCO)C2)c(C)c1 (stereo not shown),12.5%
18,CCC1CCCN1Cn1cnc2c([nH]c3ccccc32)c1=O (stereo not shown),-45.7%
19,CCn1c(/C=C/Nc2ccccc2)[n+](CC)c2cc(Cl)c(Cl)cc21.[I-],-87.2%
